Assay results reported in PubChem BioAssay AID1159580 (chemical genetic matrix, 2015).
The campaign covered roughly 5,500 compounds. About 2,000 (36%) were called active. Inconclusive results (about 18%) are left out. No stated cut-off is given here; in the data, active means normalized growth mostly below about 0.91 (no sharp cut-off); inconclusive means no clear call, values can overlap the other calls; inactive means mostly above about 0.92. The list shows a part of the results. Where a SMILES comes first, the peptide text is derived from it. The star is where a group is joined. Cbz = O=C(OCc1ccccc1)*

Assay: chemical genetic growth profiling, strain panel (AID 1159580);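 further: tested at 20 µM; growth read once vehicle control cultures reached saturation at 30 °C; 1 = growth at the plate median or of vehicle wells; lower values mean less growth of the strain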
Settings: S. cerevisiae deletion strains, growth OD
[1] = locus YHR030C, strain SLT2, active compounds read low
[2] = locus YHR079C, strain IRE1, active compounds read low
[3] = locus YJL095W, strain BCK1, active compounds read low
[4] = locus YJR066W, strain TOR1, active compounds read low
[5] = locus YLR113W, strain HOG1, active compounds read low
[6] = locus YNL183C, strain NPR1, active compounds read low
[7] = locus YOR231W, strain MKK1, active compounds read low
[8] = locus YPL256C, strain CLN2, active compounds read low
[9] = locus YAL040C, strain CLN3, active compounds read low
[10] = locus YCL061C, strain MRC1 (second series), active compounds read low
[11] = locus YDR363W, strain ESC2, active compounds read low
[12] = locus YER002W, strain NOP16, active compounds read low
[13] = locus YMR263W, strain SAP30, active compounds read low
[14] = locus YMR307W, strain GAS1, active compounds read low
[15] = locus YNL175C, strain NOP13, active compounds read low
[16] = locus YNL197C, strain WHI3, active compounds read low
[17] = locus YNL224C, strain SQS1, active compounds read low
[18] = locus YNL322C, strain KRE1, active compounds read low
[19] = locus YOR083W, strain WHI5 (second series), active compounds read low
[20] = locus YGR229C, strain SMI1, active compounds read low
[21] = locus YJR075W, strain HOC1, active compounds read low

Measured: normalized growth

COC(=O)[C@H](Cc1ccccc1)NC(=O)[C@@H](N)CC(=O)O (H-Asp-Phe-OMe)
inactive: locus YAL021C, strain ccr4, active compounds read low 1.01 | locus YAL026C, strain drs2, active compounds read low 1.01 | locus YAL030W, strain snc1, active compounds read low 1 | locus YBL061C, strain skt5, active compounds read low 1.02 | locus YBR009C, strain hhf1, active compounds read low 1.02 | locus YBR023C, strain chs3, active compounds read low 1.02 | locus YBR171W, strain sec66, active compounds read low 1.02 | locus YBR231C, strain swc5, active compounds read low 1.03 | locus YBR279W, strain paf1, active compounds read low 1.02 | locus YCL011C, strain gbp2, active compounds read low 1.02 | locus YCL016C, strain dcc1, active compounds read low 1.01 | locus YCL061C, strain MRC1, active compounds read low 1.01 | locus YCL069W, strain vba3, active compounds read low 1.02 | locus YCR088W, strain abp1, active compounds read low 1.01 | locus YDL005C, strain med2, active compounds read low 1 | locus YDL040C, strain nat1, active compounds read low 1.01 | locus YDR001C, strain nth1, active compounds read low 1.02 | locus YDR069C, strain doa4, active compounds read low 1.02 | locus YDR137W, strain rgp1, active compounds read low 1.01 | locus YDR159W, strain sac3, active compounds read low 1.02 | locus YDR195W, strain ref2 1.01 | locus YDR297W, strain sur2, active compounds read low 1.02 | locus YDR334W, strain swr1, active compounds read low 1.01 | locus YDR335W, strain msn5, active compounds read low 1.02 | locus YDR392W, strain spt3, active compounds read low 0.958 | locus YEL003W, strain gim4, active compounds read low 1.02 | locus YEL037C, strain rad23, active compounds read low 1.02 | locus YEL061C, strain CIN8 (second series), active compounds read low 1.01 | locus YER015W, strain faa2, active compounds read low 1.01 | locus YER016W, strain bim1, active compounds read low 1.01 | locus YER111C, strain swi4, active compounds read low 1.02 | locus YER155C, strain BEM2 (second series), active compounds read low 1.03 | locus YFR010W, strain ubp6, active compounds read low 1.02 | locus YGL167C, strain pmr1, active compounds read low 1.02 | locus YGL173C, strain kem1, active compounds read low 1.01 | locus YGL227W, strain vid30, active compounds read low 1.02 | locus YGL240W, strain doc1, active compounds read low 1.04 | locus YGL253W, strain hxk2, active compounds read low 1 | locus YHR013C, strain ard1, active compounds read low 1.01 | locus YHR027C, strain rpn1, active compounds read low 1.02 | [1] 1.02 | [2] 1.02 | locus YHR142W, strain chs7, active compounds read low 1.01 | locus YJL092W, strain hpr5, active compounds read low 1.02 | locus YJL095W, strain BCK1 (second series), active compounds read low 1.02 | [3] 0.978 | locus YJL115W, strain asf1, active compounds read low 1.02 | locus YJL129C, strain trk1, active compounds read low 1.01 | locus YJL154C, strain vps35, active compounds read low 1.02 | locus YJL164C, strain tpk1, active compounds read low 0.999 | locus YJL166W, strain qcr8, active compounds read low 1.03 | [4] 0.961 | locus YKL160W, strain elf1, active compounds read low 1.02 | locus YKR026C, strain gcn3, active compounds read low 1.02 | locus YKR091W, strain srl3, active compounds read low 1.02 | locus YLL001W, strain dnm1, active compounds read low 1.01 | locus YLL026W, active compounds read low 1.02 | locus YLL041C, strain sdh2, active compounds read low 1.02 | locus YLR027C, strain aat2, active compounds read low 1.02 | [5] 0.969 | locus YLR221C, strain rsa3, active compounds read low 0.998 | locus YLR258W, strain gsy2, active compounds read low 1.02 | locus YLR262C, strain YPT6 (second series), active compounds read low 1.02 | locus YLR320W, strain mms22, active compounds read low 1.01 | locus YLR342W, strain FKS1, active compounds read low 1.03 | locus YLR357W, strain rsc2, active compounds read low 1.03 | locus YLR370C, strain arc18, active compounds read low 1.01 | locus YLR384C, strain iki3, active compounds read low 1.02 | locus YML120C, strain ndi1, active compounds read low 1.01 | locus YMR058W, strain fet3, active compounds read low 1.02 | locus YMR125W, strain sto1, active compounds read low 1.01 | locus YMR129W, active compounds read low 1.02 | locus YMR205C, strain PFK2, active compounds read low 1.02 | locus YMR231W, strain pep5, active compounds read low 1.03 | locus YNL071W, strain lat1, active compounds read low 1.02 | [6] 0.96 | locus YNL209W, strain ssb2, active compounds read low 1.01 | locus YNL248C, strain rpa49, active compounds read low 1 | locus YNL322C, strain KRE1 (second series), active compounds read low 1.02 | locus YNR049C, strain mso1, active compounds read low 1.02 | locus YOR001W, strain rrp6, active compounds read low 1.01 | locus YOR070C, strain gyp1, active compounds read low 1.01 | locus YOR080W, strain dia2, active compounds read low 1.02 | locus YOR083W, strain WHI5, active compounds read low 1.02 | locus YOR106W, strain vam3, active compounds read low 1.03 | [7] 1.02 | locus YOR265W, strain rbl2, active compounds read low 1.01 | locus YOR270C, strain vph1, active compounds read low 1.05 | locus YOR290C, strain snf2, active compounds read low 0.995 | locus YPL051W, strain arl3, active compounds read low 1.03 | locus YPL078C, strain atp4, active compounds read low 1.02 | locus YPL106C, strain sse1, active compounds read low 1.03 | locus YPL240C, strain hsp82, active compounds read low 1.01 | [8] 1.02

CC(C)[C@H](NC(=O)OCc1ccccc1)C(=O)N[C@H](C=O)Cc1ccccc1 (Cbz-Val-Phe-aldehyde)
inactive: [9] 0.961 | [10] 1 | [11] 1.04 | [12] 0.993 | [13] 0.976 | [14] 1.02 | [15] 0.969 | [16] 0.969 | [17] 0.996 | [18] 1 | [19] 0.997

O=C(NC(Cc1ccccc1)C(=O)CCl)OCc1ccccc1 (stereo unspecified)
inactive: [9] 1.03 | [10] 0.979 | [11] 1.02 | locus YGR078C, strain PAC10, active compounds read low 0.98 | [21] 0.913 | [18] 0.999 | locus YPL241C, strain CIN2, active compounds read low 0.992
active: [12] 0.549 | [20] 0.28 | [15] 0.707 | [16] 0.874 | [17] 0.784 | [19] 0.687

Cc1ccc(S(=O)(=O)N[C@@H](CCCCN)C(=O)CCl)cc1
inactive: locus YAL013W, strain DEP1, active compounds read low 1.02 | [9] 1.04 | [10] 1.01 | [11] 1.05 | [12] 1.02 | [20] 0.962 | [21] 0.995 | [13] 1.01 | [14] 1.01 | [15] 1.01 | [16] 1.02 | [17] 1.01 | [18] 1.02 | [19] 1.01 | locus YPL055C, strain LGE1, active compounds read low 1.03

CC(=O)NC(Cc1ccccc1)C(=O)O (stereo unspecified)
inactive: [1] 0.979 | [2] 0.984 | [3] 0.985 | [4] 0.91 | [5] 1.02 | [6] 0.89 | [7] 0.997 | [8] 0.984
